Data taken from PubChem BioAssay (NCI).
Compounds without any hit were thinned out: in the full panel of roughly 79,000, 15% have a hit. Unmarked numbers belong to inactive results. Activity calls are given as the source filed them. Cut-off read from the data, not from the text of the source: active = growth inhibition above about 70%; inactive = the rest.

Tests used:
[1] = NCI Yeast Anticancer Drug Screen. Data for the rad50 strain (AID 155);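 note: 0% = growth of vehicle-only cultures of the same strain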; details: S. cerevisiae rad50 strain growth inhibition, hits give high values
Method in brief: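 Compounds were tested on a yeast strain with an engineered DNA damage repair alteration; the reported value is growth inhibition normalised to vehicle treatment.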

[2] = NCI Yeast Anticancer Drug Screen. Data for the mec2-1 strain (AID 157); details: S. cerevisiae mec2-1 strain, hits give high values
Method in brief: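 Yeast mec2-1 mutant treated with compound. Readout: growth inhibition vs vehicle controls.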

[3] = NCI Yeast Anticancer Drug Screen. Data for the sgs1 mgt1 strain (AID 161);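 note: 0% = growth of cultures given vehicle only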; details: S. cerevisiae sgs1 mgt1 strain, hits give high values
Method in brief: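 Genetically altered yeast, compound exposure, growth inhibition relative to vehicle.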

[4] = NCI Yeast Anticancer Drug Screen. Data for the cln2 rad14 strain (AID 165);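 note: 0% = growth equal to vehicle treated cultures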; details: S. cerevisiae cln2 rad14 strain, hits give high values
Method in brief: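 cln2 rad14 yeast strain; compound exposure; growth inhibition read vs vehicle controls.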

[5] = NCI Yeast Anticancer Drug Screen. Data for the bub3 strain (AID 167); details: S. cerevisiae bub3 mutant strain, hits give high values
Method in brief: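 Growth of a checkpoint-deficient yeast mutant is measured after compound exposure. Values represent inhibition relative to vehicle.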

[6] = NCI Yeast Anticancer Drug Screen. Data for the mlh1 rad18 strain (AID 175); details: S. cerevisiae mlh1 rad18 strain growth inhibition, hits give high values
Method in brief: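 Yeast w/ defined DNA-repair lesions; compound exposure; growth vs vehicle controls → % inhibition.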

[7] = at 5.0 µM (retest, dose inferred, filed as 0.5)
[8] = at 50.0 µM (retest, dose inferred, filed as 5.0)

Structure (SMILES)	growth inhibition [1, 7]	growth inhibition [1, 8]	growth inhibition ([1]; at 50.0 µM)	growth inhibition [2, 7]	growth inhibition [2, 8]	growth inhibition ([2]; at 50.0 µM)	growth inhibition [3, 7]	growth inhibition [3, 8]	growth inhibition ([3]; at 50.0 µM)	growth inhibition [4, 7]	growth inhibition [4, 8]	growth inhibition ([4]; at 50.0 µM)	growth inhibition [5, 7]	growth inhibition [5, 8]	growth inhibition ([5]; at 50.0 µM)	growth inhibition [6, 7]	growth inhibition [6, 8]	growth inhibition ([6]; at 50.0 µM)
COc1ccc(-c2nnc(C)nc2-c2ccc(OC)cc2)cc1	3%	-1%	22.1%	-1%	7%	1.2%	3%	19%	23.2%	-6%	-1%	17.6%	14%	41%	81.6% (active)	0%	2%	13.2%
O=C1CN(CCN2CCOCC2)CC(=O)N2Cc3ccccc3CN12	12%	38%	61.6%	7%	55%	24.1%	27%	41%	66.5%	3%	46%	62.6%	6%	35%	68.5%	29%	64%	44.2%
COC(=O)Cc1nc2ccccc2s1	1%	99% (active)	99.2% (active)	-9%	100% (active)	99.5% (active)	11%	92% (active)	99.3% (active)	13%	96% (active)	97.3% (active)	-10%	100% (active)	98.5% (active)	-2%	76% (active)	99% (active)
CCN1/C(=C\c2cc(C)nc(-c3ccccc3)[n+]2C)C=Cc2ccccc21	29%	97% (active)	98% (active)	27%	99% (active)	98.1% (active)	27%	99% (active)	98.7% (active)	43%	98% (active)	98.8% (active)	64%	99% (active)	98.8% (active)	48%	99% (active)	98.7% (active)
CC1=CC(C)C(C)N(CCNC(=O)Nc2ccccc2)c2ccccc21 (configuration not stated)	17%	51%	77.2% (active)	16%	33%	80.9% (active)	14%	71% (active)	80.6% (active)	22%	80% (active)	75.5% (active)	-14%	75% (active)	84.2% (active)	14%	66%	70.2% (active)
Cc1ccc([S@](=O)c2occc2C=O)cc1	37%	88% (active)	74.5% (active)	29%	98% (active)	88.5% (active)	38%	98% (active)	84.5% (active)	23%	43%	13.4%	43%	98% (active)	62.6%	41%	96% (active)	88.2% (active)
Cc1cc(N2C(=O)CCSC2=S)ccc1Cl	88% (active)	28%	90.9% (active)	7%	27%	88.8% (active)	48%	43%	90.6% (active)	47%	43%	54.5%	45%	71% (active)	86% (active)	82% (active)	18%	87.5% (active)
OCCc1c2ccccc2cc2ccccc12	-135%	-50%	41.5%	-44%	-41%	10.6%	-61%	-36%	11.7%	-52%	-48%	11.8%	-60%	-43%	3.35%	-127%	-74%	59.8%
CCCC(CCC)NCCOC(=O)C(CC)c1ccccc1 (configuration not stated)	3%	42%	88% (active)	-5%	23%	15.9%	12%	63%	88.3% (active)	-35%	62%	55.9%	7%	75% (active)	49.6%	4%	47%	75% (active)
Nc1ccc(N)c2c1C(=O)c1ccccc1C2=O	32%	72% (active)	83.2% (active)	-1%	11%	11.7%	2%	14%	24.6%	3%	3%	6.9%	0%	24%	31.3%	5%	22%	50.6%
O=C(/C=C/c1cc(O)c(O)cc1O)OCCc1ccccc1	17%	50%	47.1%	16%	61%	75.5% (active)	20%	64%	69.8%	32%	33%	53.7%	25%	68%	66%	21%	75% (active)	68.5%
CCOC(=O)C(NC(C)=O)[CH](c1ccccc1)[Sn]([Cl])([c]1ccccc1)[c]1ccccc1 (configuration not stated)	-7%	-13%	59.4%	-1%	-12%	65.7%	-8%	-5%	64.7%	-22%	-2%	49.1%	-14%	12%	37.4%	1%	1%	60.5%
COc1ccc(C(C)(C)c2cc3c(cc2OCCO)OCO3)cc1	-1%	82% (active)	89.8% (active)	1%	90% (active)	92.2% (active)	4%	92% (active)	97% (active)	0%	70% (active)	60.1%	13%	90% (active)	90.2% (active)	1%	94% (active)	93.3% (active)
C/C(=N\NC(=S)N1CCN(c2ccccc2)CC1)c1nccs1	28%	96% (active)	90.5% (active)	56%	98% (active)	91.8% (active)	33%	99% (active)	91.1% (active)	22%	98% (active)	90.9% (active)	63%	99% (active)	88.3% (active)	34%	97% (active)	89.8% (active)
CC(=NCC(=O)O)c1ccccc1	-12%	-6%	48.5%	-6%	-3%	-20.2%	-8%	-4%	-52.9%	2%	-6%	-4.8%	10%	13%	-22.1%	-4%	1%	-5.7%
O=C(Cc1ccc(C2=NCCN2)cc1[N+](=O)[O-])c1ccc(C2=NCCN2)cc1	-3%	73% (active)	49.2%	-7%	35%	89.6% (active)	0%	55%	26.8%	-5%	16%	25%	-8%	71% (active)	49.3%	-5%	68%	68.7%
O=C(N/N=C/c1cc(Cl)cc(Cl)c1O)c1ccccc1	39%	22%	69.9%	41%	36%	57.5%	55%	48%	69.6%	14%	1%	33.6%	46%	30%	71.6% (active)	45%	40%	69.8%
O=C(Oc1c(I)ccccc1=O)c1ccc([N+](=O)[O-])cc1	39%	98% (active)	99.2% (active)	57%	99% (active)	99.3% (active)	73% (active)	99% (active)	99.3% (active)	13%	98% (active)	99.2% (active)	21%	98% (active)	99% (active)	94% (active)	99% (active)	99.5% (active)
COc1ccc(Cc2nncc3ccccc23)cc1OC	-4%	84% (active)	91.2% (active)	1%	83% (active)	96.5% (active)	-3%	92% (active)	95.3% (active)	1%	83% (active)	72.2% (active)	1%	90% (active)	96% (active)	-4%	93% (active)	95.7% (active)
